Experimental data taken from ChEMBL document CHEMBL5308541, “MAIP: An Open-Source Tool to Enrich High-Throughput Screening Output and Identify Novel, Druglike Molecules with Antimalarial Activity” (ACS Med Chem Lett, 2023).
The campaign covered roughly 4,800 compounds. About 420 (8.8%) showed an effect of 50% or more. This excerpt belongs to a sample that is enriched for strong results.

The compounds below were run on Plasmodium falciparum (assay: Confirmatory screen in NF54 nanoGlo assay, in single point, at 2uM, 72h). Conditions: timepoint 72 hour.
Format: functional, Erythrocyte

Compound | % Inhibition [%]
CN(C)CC12CNCC1CN(c1ccnc3cc(Cl)ccc13)C2 (stereo not drawn) | 98
CN1CCC(N(C)c2ccccc2CNC[C@@H](O)c2cccc(Cl)c2)CC1 | 23
O[C@@H](CNCc1ccc2c(c1)CCO2)c1ccc(F)c(F)c1 | 61
CN1CCN(c2ccc(C(F)(F)F)cc2NCc2cnc[nH]2)CC1 | 62
Cc1ccc(CNc2ncnc(N)c2Cl)c(N2CCCC2)n1 | 50
CC(C)(C)c1ccc(CNC[C@H](O)c2ccc(F)cc2F)cc1 | 95
Fc1ccc(N2CC[C@H](CN3CCC(c4c[nH]c5ccccc45)(c4c[nH]c5ccccc45)CC3)C2)cc1 | 97
CN1C2CCC1CC(OC(=O)C1CCC(C(=O)OC3CC4CCC(C3)N4C)(c3ccccc3)c3ccccc31)C2 (stereo not drawn) | 49
